Source: PubChem (National Center for Advancing Translational Sciences (NCATS))
D3 ag – activates the human D3 dopamine receptor | D3R DiscoveRx beta-arrestin cells, luminescence, 90 min | AID 652048 | max activation, % | 0.58% of 410,000 active | P35462; in the data active = max activation above about 30%; also: 0% is about no effect
Target sequence (P35462 whole entry, looked up): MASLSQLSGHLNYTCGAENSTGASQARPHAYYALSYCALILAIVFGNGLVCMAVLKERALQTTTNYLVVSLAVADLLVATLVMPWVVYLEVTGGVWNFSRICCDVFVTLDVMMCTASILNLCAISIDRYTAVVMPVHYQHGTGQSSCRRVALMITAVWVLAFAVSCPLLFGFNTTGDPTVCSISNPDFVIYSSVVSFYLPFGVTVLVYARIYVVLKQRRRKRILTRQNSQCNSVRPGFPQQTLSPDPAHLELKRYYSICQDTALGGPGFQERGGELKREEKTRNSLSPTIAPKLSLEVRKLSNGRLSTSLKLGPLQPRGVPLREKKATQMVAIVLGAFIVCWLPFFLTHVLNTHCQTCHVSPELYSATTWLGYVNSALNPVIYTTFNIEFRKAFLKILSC
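Agonist mode: compounds and dopamine controls were applied to plated cells for 90 min at 37 degrees C after an overnight attachment at 1500 cells/well. Luminescent read-out followed 30 - 60 minutes at room temperature with DiscoveRx detection reagent.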
KB-V1 cytotox – KB-V1 MDR subline cytotoxicity | 3.4% of 400,000 active | KB-V1 MDR cells viability, CellTiter-Glo, 72 h | Potency, µM (doses to about 46.1 µM), usual class: cytotoxic; also: potency is read from the fitted curve at half-maximal effect; % is scaled to controls: 0 for no effect and ±100 for the full control effect; nearly all actives have a fitted effect of over 60% in size
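Readout: CellTiter-Glo luminescence, 10 min after addition. Cells: KB-V1 MDR subline, 72 h at 37 degrees C with compound. Analysis: corrected, normalized data fitted to concentration-effect curves.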
MCF10A rerep – induces DNA re-replication in MCF 10a normal breast cells; MCF 10A DNA re-replication, Hoechst nuclear intensity, 48 h; Potency, µM (top dose mostly 46.1 µM), for the others: at the top dose activity, positive = re-replication, most hits filed as activators; 2.9% of 350,000 active; AID 624296; also: potency is read from the fitted curve at half-maximal effect; % of control where 0% means no effect; nearly all actives have a fitted effect of over 50% in size
DRD3 antagonist – antagonists of human D3 dopamine receptor. max response, negative = inhibition, %. D3R cells, DiscoveRx beta-arrestin luminescence, antagonist mode; active compounds read low. 2.5% of 360,000 active. P35462; in the data active = max response below about -50%; inconclusive = no clear call, values can overlap the other calls; also: % is scaled to controls: 0 for no effect and ±100 for the full control effect
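Cells plated overnight at 1500 cells/well, then exposed to library compounds with dopamine controls for 90 minutes at 37 degrees C. DiscoveRx reagent added for 30–60 minutes at room temperature; luminescence read, quantitative HTS format.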
SW480 rerep – inducers of DNA re-replication in SW480 colon cancer cells; Potency, µM (titrated, usually from 46.1 µM), without a hit: at the top dose re-replication activation, actives largely listed as activators; SW480 DNA re-replication, Hoechst DNA content imaging, 48 h; AID 624297; 1.8% of 340,000 active; also: potency is read from the fitted curve at half-maximal effect; % of control where 0% means no effect; nearly all actives have a fitted effect of over 55% in size
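SW480 cells exposed to compounds for 48 hr at 37 C, 5% CO2, then Hoechst-stained 40 min. Nuclear DNA content imaged by fluorescence scanning (405 nm excitation, 500-530 nm emission); re-replication scored as increased high-intensity nuclei.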
KB-3-1 cytotox – kills parental KB-3-1 adenocarcinoma cells. KB-3-1 viability, CellTiter-Glo ATP luminescence, 72 h. Potency, µM (highest dose often 46.1 µM), actives largely listed as cytotoxic. 1.4% of 400,000 active. AID 1347075; also: potency is read from the fitted curve at half-maximal effect; % is scaled to controls: 0 for no effect and ±100 for the full control effect; nearly all actives have a fitted effect of over 60% in size
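Screening of KB-3-1 cells (DMEM, 10% FBS, phenol-red free) ran from lowest to highest compound concentration; after 72 h at 37 °C viability was read luminescently and curves fitted.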
Active calls of the source: *; i = inactive; ? = inconclusive; . = no result given. The list is not random: actives were taken first. Their share in the collection is about 8.9%. Unless noted, calls follow the shape of the dose curve; as a rule, active = well fitted curve in the direction sought with a large enough effect; inconclusive = small, poorly fitted or top-dose-only effect, or another doubt; inactive = no such curve, though single readings can be large; an effect the other way counts as inactive or inconclusive.

SMILES	D3 ag	KB-V1 cytotox	MCF10A rerep	DRD3 antagonist	SW480 rerep	KB-3-1 cytotox
Cc1cc(=O)n(C(C)C(=O)NCc2ccccc2Cl)c2c1c(C)nn2-c1ccccc1 (configuration not stated)	3.7	i	.	.	.	i
COC(=O)c1ccc(/C=C2\Oc3ccccc3NC2=O)cc1	2.2	?	6.51µM*	1.2	?	i
COc1ccc(Oc2nc(SC)nc3ccsc23)cc1	-1.7	?	?	10.8	?	?
CCC(C)NS(=O)(=O)c1ccc(S(=O)(=O)N2CCCC3(CCCCC3)C2)cc1 (configuration not stated)	0.5	3.66µM*	?	23.6	7.6%	5.8µM*
CCc1ccc(NC(=O)N(Cc2cccnc2)Cc2ccco2)cc1	-6.6	14.6µM*	1.4%	-9.4	-4.7%	i
Cc1ccccc1C(=O)Nc1cccc(C(=O)N/N=C/c2cc(Cl)cc([N+](=O)[O-])c2O)c1	-10.9	?	-8.2%	-51.7*	?	?
CCOC(=O)C1CCCN(C(=O)c2cc3c(-c4cccc(OC)c4)nn(C)c3s2)C1 (configuration not stated)	0.4	6.51µM*	6.51µM*	-1.1	?	?
COc1ccccc1N1CCN(C2CCN(C(=O)COc3ccccc3)CC2)CC1	-21.8	i	-2.1%	-60.6*	2.4%	i
COc1ccc(C2C=C(C34CC5CC(CC(C5)C3)C4)NC(=S)N2)cc1OC (configuration not stated)	-7.7	18.4µM*	10.0%	?	?	i
CCOc1ccc(-n2ccnc2SCC(=O)Nc2ccc(OC)cc2OC)cc1	5.1	.	.	.	.	.
N/C(=N\NS(=O)(=O)c1ccccc1C(F)(F)F)c1ccccn1	0.6	i	-0.1%	0.7	?	i
COc1cccc(CC(=O)OCC(=O)N(C)CC(=O)Nc2ccc(F)cc2)c1	6.8	i	5.5%	0.0	15.0%	i
COc1ccc(CSCCNC(=S)Nc2ccccc2)cc1Cl	-6.1	i	1.7%	-11.6	-10.3%	i
COc1cc(N2C(=O)C=CC2=O)c(OC)cc1Cl	-30.2	?	5.8µM*	-89.1*	?	?
Cc1cccc(OCCCCc2c(C)n[nH]c2C)c1	1.4	i	?	21.8	?	i
CCC(=O)Nc1c(C#N)c2nc3ccccc3nc2n1-c1ccc(C)cc1	6.4	?	23.1µM*	3.8	?	i
CCOC(=O)C1=C(C)C(c2ccccc2OC)NC(=S)N1 (configuration not stated)	-0.2	23.1µM*	3.1%	-10.5	-0.2%	i
CCOC(=O)CN(Cc1ccccc1)S(=O)(=O)c1ccc(NC(C)=O)cc1	5.0	14.6µM*	-4.3%	24.6	-8.6%	i
COc1ccccc1-c1cn[nH]c1-c1ccc(OCc2ccccc2F)cc1O	9.7	i	7.31µM*	-9.2	?	i
CCc1noc(C)c1C(=O)N1CCN(S(=O)(=O)c2c(C)c(C)cc(C)c2C)CC1	6.0	10.3µM*	5.6%	-22.2	4.8%	i
CC1=CC(C)(C)n2c(O)c(C3=NC(=S)NC3=O)c3cc(OC(=O)c4cccc5ccccc45)cc1c32	-15.8	?	-6.4%	-57.7*	-40.3%	?
Cc1cccc(C(=O)Oc2c(Sc3ccccc3)c(C)nn2C(C)(C)C)c1	-9.6	i	.	.	.	i
CC1CCN(C(=O)CSc2nc3ccccc3[nH]2)CC1	-38.2	i	?	-53.4*	-1.0%	i
Cc1ccc(CN2CCN(Cc3ccccc3C(F)(F)F)CC2)cc1	-28.6	?	1.4%	-72.4*	-6.6%	i
Cc1ccc(SCCC(=O)Nc2ccccc2C(=O)N2CCOCC2)cc1	-1.7	23.1µM*	-10.0%	-4.5	-6.4%	i
SMILES	D3 ag	KB-V1 cytotox	MCF10A rerep	DRD3 antagonist	SW480 rerep	KB-3-1 cytotox
COc1ccc(NC(=O)c2cc(C)nc3c2c(C)nn3-c2ccc(C)cc2)cc1OC	3.4	i	.	.	.	i
Cc1nn(-c2ccccc2)c(C)c1NC(=O)COc1ccc(C#N)cc1	1.3	18.4µM*	?	19.4	3.8%	i
CC(C)=CCC[C@H](C)C[C@@H]1Cc2[nH][nH]c(=O)c2[C@H](c2ccc(Cl)cc2)O1	4.9	i	.	14.0	.	i
CC1CCN(CCOCCOc2ccccc2Br)CC1	-20.8	i	-29.4%	-61.3*	?	i
CC(=O)n1cc([C@H]2C=C(C(=O)NCc3ccccc3)O[C@@H](OCc3ccc(CO)cc3)C2)c2ccccc21	5.3	i	18.4µM*	24.6	15.5%	i
CCOC(=O)c1cccc(Nc2ccc3cc(S(=O)(=O)N4CCCCC4)ccc3n2)c1	12.4	?	.	.	.	?
CC(OCC(O)CN(C)CCOc1ccccc1)c1ccc(Cl)cc1 (configuration not stated)	-4.7	16.4µM*	-0.9%	-69.4*	-1.4%	i
Fc1ccc(CNCc2ccccc2Cl)cc1	-14.9	i	-4.1%	-6.9	-0.2%	i
Cc1ccc(C)c(N2CCN(C(=S)Nc3ccc4nc(N5CCOCC5)cc(C)c4c3)CC2)c1	-2.6	?	16.4µM*	9.4	?	i
COc1ccc(C)cc1NC(=O)c1ccc(S(=O)(=O)N2CCCCC2)cc1	7.6	?	14.1%	1.4	3.7%	i
CCC(C(=O)Nc1cc(C(F)(F)F)ccc1Cl)n1nc(C)c2sc3ccccc3c2c1=O (configuration not stated)	8.7	i	.	.	.	i
Cn1c(SCCC#N)nnc1-c1ccccc1F	-4.6	i	-1.2%	-0.2	-1.5%	i
COc1ccc(CN2CCN(S(=O)(=O)c3ccc(F)cc3)CC2)c(OC)c1OC	-1.4	?	?	-25.2	-2.0%	i
CC(O)(c1ccccc1)c1nc(-c2cc3ccccc3o2)cs1 (configuration not stated)	-11.1	i	.	-58.0*	.	i
CCCCCCCCCCCC(=O)NC(C(=O)OCC)C(O)c1cccc([N+](=O)[O-])c1 (configuration not stated)	32.3*	?	?	4.3	?	?
O=C(CN1C=NS(=O)(=O)c2ccc(C(F)(F)F)cc21)Nc1cccc(C(F)(F)F)c1	-6.2	i	.	.	.	i
COC(=O)c1ccc(OCC2c3cc(OC)c(OC)cc3CCN2C(=O)c2ccco2)cc1 (configuration not stated)	1.4	6.51µM*	?	15.5	-7.0%	i
CN(CCCOc1ccccc1Br)Cc1ccccc1	-17.1	i	-7.2%	-98.1*	-1.7%	i
Cc1cccc(OCc2n(CC(=O)OC3CC(C)CCC3C(C)C)c3ccccc3[n+]2C)c1 (configuration not stated)	-12.5	?	?	-6.3	?	?
